Measured values reported in PubChem BioAssay (NCATS).
Results filed as inconclusive are left out. Values without a mark were called inactive. Calls of active or inactive are those of the source. Calls come from the whole dose curve; as a rule, active = well fitted cell-killing curve with a large enough effect; inconclusive = small, poorly fitted or top-dose-only effect, or effect the other way; inactive = flat fitted curve, though single readings scatter.

experiment: Cell Viability - LYMP2-003 (AID 965); settings: LYMP2-003 lymphoblastoid cell viability; series mostly up to 92.2 µM; activity change, negative = cytotoxicity: at the top concentration;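 note: cells exposed to compounds for 24 h before reading; nearly all actives have a fitted effect of over 50% in size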;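 for activity change, negative = cytotoxicity: 0% = DMSO only and full effect = 92 µM tetraoctylammonium bromide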
Description: NIH Chemical Genomics Center [NCGC]
NIH Molecular Libraries Screening Centers Network [MLSCN]
National Institutes of Environmental Health Sciences [NIEHS]
National Toxicology Program [NTP]
We have developed a 1536-well cell-based assay for quantitative high throughput screening (qHTS) against a number of cell lines to determine in vitro cytotoxicity of small molecules. This particular assay uses a human lymphoblastoid cell line (LYMP2-003) purchased from Coriell Institute for Medical Research.
NCGC Assay Protocol Summary:
The CellTiter-Glo luminescent cell viability assay (Promega) is a homogeneous method to measure the number of viable cells in culture. The end point readout of this assay is based on quantitation of intracellular ATP, an indicator of metabolic activity, using the luciferase reaction. Luciferase catalyzes the oxidation of beetle Luciferin to oxyluciferin and light in the presence of ATP. The luminescent signal is proportional to amount of ATP present.
Using the CellTiter-Glo luminescent cell viability assay, the amount of cellular ATP was measured in the lymphoblastoid cell line with complete culture medium following compound treatment for 24 hours. The assay was performed in opaque white Kalypsys 1536-well plates. In the screen, tetraoctylammonium bromide was used as positive control. Library compounds were measured for their ability to cause acute toxicity in the cell line, as reflected by a decrease in intracellular ATP levels, in a concentration-dependent manner. […] AC50 values were determined from concentration-response data modeled with the standard Hill equation.
qHTS protocol for CellTiter Glo lymphoblastoid cellular assay
[Step] [Parameter] [Value] [Description]
1. Reagent; 5 uL; 2500 lymphoblastoid cells/well
2. Time; 5 hr; 37 C incubation
4. Controls; 23 nL; Tetraoctylammonium bromide 6.4pM to 92 uM
5. Time; 24 hr; 37 C incubation
6. Reagent; 5 uL; CellTiter Glo reagent
7. Time; 30 min; Room Temperature
8. Detection; Luminescence; Viewlux plate reader
Keywords: cell viability, cytotoxicity, lymphoblastoid cell line, luminescence, NTPHTS, NTPHTS_NCGC, NIEHS, DSSTox, MLSMR, MLSCN, NIH Roadmap, qHTS, NCGC
Potency is the fitted concentration of half-maximal effect.

For `O=C(OCC1CO1)C1CCCCC1C(=O)OCC1CO1` (stereo not given), which Potency is on record?
Its Potency is 50.1 µM (active).

With `Cc1ccc(O)c(N)c1` as the compound, how does the Potency read?
Its Potency is 79.4 µM (active).

Which “activity change, negative = cytotoxicity” value does the source give for `C=Cc1cccc(C)c1` here?
The value was 16.9%.

Which Potency does the source give for `C/C=C/C=C/C=O` here?
Its Potency is 39.8 µM (active).

For `Clc1nc2ccccc2nc1Cl`, which “activity change, negative = cytotoxicity” value is on record?
The value was -27.2%.

Which “activity change, negative = cytotoxicity” value does the source give for `C=C(C#N)C(=O)OCC` here?
The value was -15.4%.

With `Cc1c2ccccc2c(C)c2c1ccc1ccccc12` as the compound, how does the “activity change, negative = cytotoxicity” value read?
Its value is -26.9%.

With `COc1ccc(C)cc1N` as the compound, how does the “activity change, negative = cytotoxicity” value read?
Its value is -0.445%.

Which Potency does the source give for `C=C1CC[C@H](O)C/C1=C/C=C1\CCC[C@]2(C)[C@@H]([C@H](C)CCCC(C)C)CC[C@@H]12` here?
Its Potency is 39.8 µM (active).

For `c1ccncc1`, which “activity change, negative = cytotoxicity” value is on record?
Its value is 24.6%.

For `CCCCC(CC)COP(=O)(OCC(CC)CCCC)OCC(CC)CCCC` (stereo not given), which “activity change, negative = cytotoxicity” value is on record?
Its value is -7.53%.

With `O=C1c2ccccc2C(=O)C1(O)O` as the compound, how does the Potency read?
Its Potency is 50.1 µM (active).

Which “activity change, negative = cytotoxicity” value does the source give for `Cc1ccc2ccc3cccc4ccc1c2c34` here?
The value was 10.6%.

Which “activity change, negative = cytotoxicity” value does the source give for `CC(=O)c1ccc(Cl)c(Cl)c1Cl` here?
The value was 6.94%.

Which “activity change, negative = cytotoxicity” value does the source give for `CC(=O)OC(C(=O)c1ccccc1)c1ccccc1` (stereo not given) here?
The value was 0.281%.

Which “activity change, negative = cytotoxicity” value does the source give for `Nc1cc([N+](=O)[O-])ccc1O` here?
Its value is -0.472%.

Which “activity change, negative = cytotoxicity” value does the source give for `C[Si](C)(C)Cl` here?
The value was -10.6%.

With `Cc1ccccc1OCC1CO1` (stereo not given) as the compound, how does the “activity change, negative = cytotoxicity” value read?
The value was 9.25%.

For `c1ccc(SCCSc2ccccc2)cc1`, which “activity change, negative = cytotoxicity” value is on record?
Its value is 9.93%.

Which “activity change, negative = cytotoxicity” value does the source give for `C/C=C1/C(=O)C[C@H]2[C@@H]3CCC4=CC(=O)CC[C@]4(C)[C@H]3CC[C@]12C` here?
Its value is -20%.

Which Potency does the source give for `Oc1cc2c(cc1O)[C@H]1c3ccc(O)c(O)c3OC[C@@]1(O)C2` here?
The Potency was 31.6 µM (active).

Which “activity change, negative = cytotoxicity” value does the source give for `Nc1ccccc1O` here?
The value was -21.6%.

Which “activity change, negative = cytotoxicity” value does the source give for `Cc1ccc(C(=O)O)cc1[N+](=O)[O-]` here?
The value was 6.68%.

With `CC(CCC(=O)O)(c1ccc(O)cc1)c1ccc(O)cc1` as the compound, how does the “activity change, negative = cytotoxicity” value read?
The value was 7.88%.

Which “activity change, negative = cytotoxicity” value does the source give for `C=CC1CO1` (stereo not given) here?
Its value is 10.3%.

With `CC(C)COC(=O)COc1cc(Cl)c(Cl)cc1Cl` as the compound, how does the “activity change, negative = cytotoxicity” value read?
The value was 11.4%.

With `C=CC(C)(O)CCCC(C)CCCC(C)CCCC(C)C` (stereo not given) as the compound, how does the “activity change, negative = cytotoxicity” value read?
Its value is 24.2%.

For `c1ccc2c(c1)ccc1ccccc12`, which “activity change, negative = cytotoxicity” value is on record?
The value was -4.84%.

With `CCCCCCN` as the compound, how does the “activity change, negative = cytotoxicity” value read?
The value was 8.81%.

With `c1c[nH]cn1` as the compound, how does the “activity change, negative = cytotoxicity” value read?
Its value is 12.1%.

Which Potency does the source give for `CCN(CC)c1ccc(N)cc1` here?
The Potency was 39.8 µM (active).

With `COc1cc(-c2ccc(N=C=O)c(OC)c2)ccc1N=C=O` as the compound, how does the “activity change, negative = cytotoxicity” value read?
Its value is 8.64%.

Which “activity change, negative = cytotoxicity” value does the source give for `CC(=O)Nc1cccc(C)c1` here?
The value was -11.2%.

With `CCCCCCCC/C=C\CCCCCCCC(=O)N(CCO)CCO` as the compound, how does the “activity change, negative = cytotoxicity” value read?
The value was -15.2%.

Which “activity change, negative = cytotoxicity” value does the source give for `NC(=O)c1ccc([N+](=O)[O-])cc1` here?
The value was 12.7%.

With `CCCCCCCCOc1ccc(C(=O)O)cc1` as the compound, how does the “activity change, negative = cytotoxicity” value read?
Its value is 7.08%.

With `CCCCCCc1ccc(-c2ccc(C#N)cc2)cc1` as the compound, how does the “activity change, negative = cytotoxicity” value read?
The value was -8.9%.

With `Cc1cc(=O)oc2cc(O)cc(O)c12` as the compound, how does the “activity change, negative = cytotoxicity” value read?
Its value is -2.22%.

Which “activity change, negative = cytotoxicity” value does the source give for `CCCCC(CC)COC(=O)COc1ccc(Cl)cc1Cl` (stereo not given) here?
The value was -4.31%.

With `Cc1cc2nc(N)sc2cc1C` as the compound, how does the “activity change, negative = cytotoxicity” value read?
The value was -15.7%.
